Results filed as inconclusive are left out. A structure can be active in one record and inactive in another. The source made the active and inactive calls. The calls were made as follows, unless noted: active = hit-call score of the fitted dose curve at least 0.9, where 1 is the maximum; inconclusive = response in the unintended direction; inactive = score below 0.9.
Tests used:
[1] = target: Retinoic acid receptor alpha (Homo sapiens) (UniProt P10276); assay: ATG_DR5_RAR_CIS: Attagene CIS-FACTORIAL HepG2 Assay for human Retinoic Acid Receptor Alpha (RARE), DR5 submotif (AID 2282934; active = hit-call score of the fitted dose curve at least 0.9, where 1 is the maximum; inactive = score below 0.9); settings: HepG2 Attagene cis-factorial RARE DR5 reporter, mRNA; actives raise or lower the signal
Method in brief: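 HepG2 cells transiently transfected with multiplexed reporter units; DR5 cis-element drives reporter through endogenous transcription factors. After 24 h dosing, reporter mRNA quantified by RT-PCR, fluorescent labeling, HpaI digestion and capillary electrophoresis; bidirectional fitting versus DMSO.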

[2] = target: Bile acid receptor (Homo sapiens) (UniProt Q96RI1); assay: ATG_IR1_CIS: Attagene CIS-FACTORIAL HepG2 Assay for human Nuclear Receptor Subfamily 1 Group H Member 4 (NR1H4), IR1 submotif (AID 2282946; active = hit-call score of the fitted dose curve at least 0.9, where 1 is the maximum; inactive = score below 0.9); settings: IR1 reporter transcription, actives raise or lower the signal
Method in brief: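 HepG2 cells transiently transfected with multiple cis-promoter-driven reporter units to measure endogenous transcription factor activity; 24 h exposure. Reporter mRNA read by RT-PCR, FAM labelling, HpaI digestion and capillary electrophoresis. Bidirectional fit versus DMSO.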

[3] = ATG_PPRE_CIS: Attagene CIS-FACTORIAL HepG2 Assay for human Peroxisome Proliferator-activated Response Element (PPRE) (AID 2282958; active = hit-call score of the fitted dose curve at least 0.9, where 1 is the maximum; inactive = score below 0.9); settings: HepG2 PPRE cis-element reporter, Attagene transcription factor profiling; actives raise or lower the signal
Method in brief: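 Cells are first transfected transiently with the multiplexed reporter library, then dosed for 24 h. Total RNA is reverse-transcribed, amplified, fluorescently end-labeled and HpaI-cut before capillary electrophoresis; activity is fitted bidirectionally against DMSO controls.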

[4] = ATG_M_19_TRANS: Attagene TRANS-FACTORIAL HepG2 Assay for M19 Transcription Factor (Internal Marker) (AID 2282974); settings: HepG2 Attagene TRANS-FACTORIAL M19 internal marker reporter
Method in brief: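 Cells: human HepG2, transiently transfected with multiplexed reporter transcription units. Exposure: 24 h. Detection: RT-PCR of reporter mRNA with capillary electrophoresis. Analysis: gain-of-signal vs DMSO.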

[5] = target: Oxysterols receptor LXR-beta (Homo sapiens) (UniProt P55055); assay: ATG_LXRb_TRANS: Attagene TRANS-FACTORIAL HepG2 Assay for human Liver X Receptor beta (LXRb) (AID 2282981); settings: HepG2 Attagene TRANS GAL4-LXRb reporter, mRNA
Method in brief: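 HepG2 cells transiently transfected with GAL4-UAS reporter units for chimeric NR-Gal4 proteins, dosed for 24 h. Reporter transcripts measured by RT-PCR and capillary electrophoresis; gain-of-signal fitting relative to DMSO.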

[6] = target: Nuclear receptor subfamily 4 group A member 2 (Homo sapiens) (UniProt P43354); assay: ATG_NURR1_TRANS: Attagene TRANS-FACTORIAL HepG2 Assay for human Nuclear Receptor Related Protein 1 (NURR1) (AID 2282985); settings: HepG2 Attagene TRANS reporter, mRNA readout
Method in brief: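 HepG2 cells transiently transfected with NURR1-Gal4 chimera and GAL4-UAS reporter units; after 24 hr compound exposure, reporter mRNA quantified by RT-PCR and capillary electrophoresis; gain of signal fitted against DMSO.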

[7] = target: human RAR-related Orphan Receptor gamma (RORg), RORC (gene 6097) (UniProt P51449); assay: ATG_RORg_TRANS: Attagene TRANS-FACTORIAL HepG2 Assay for human RAR-related Orphan Receptor gamma (RORg) (AID 2283011);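 as to AC50: potency for induction of reporter transcripts above DMSO so activators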
Method in brief: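 HepG2 cells transiently transfected with GAL4-UAS reporter units and chimeric RORg-Gal4 construct; after 24 h chemical exposure, reporter mRNA measured by RT-PCR with fluorescent capillary electrophoresis, gain of signal fitted against DMSO.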

[8] = TOX21_p53_BLA_p2_viability: Viability Assessment in the Tox21 HCT-116 p53 Agonism Beta-lactamase Assay, Phase 2 (AID 2283591);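 also: compound exposure lasted 16 h at 37 °C; actives lower the ATP signal meaning cytotoxicity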
Method in brief: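 HCT116 p53-bla cells, 4000/well, dosed after 5 h plating (217-fold dilution of DMSO stocks) and incubated 16 h at 37C. Viability taken as cellular ATP by CellTiter-Glo luminescence after 30 min RT; signal loss marks cytotoxicity.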

[9] = TOX21_p53_BLA_p3_viability: Viability Assessment in the Tox21 HCT-116 p53 Agonism Beta-lactamase Assay, Phase 3 (AID 2283593);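 also: cells exposed to compound for 16 h before reading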
Method in brief: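 HCT116 cells, 4000/well, dosed 5 h after plating by pin transfer (217-fold dilution from DMSO stock) and incubated 16 h at 37C, 5% CO2. Viability read as ATP luminescence with CellTiter-Glo after 30 min at room temperature.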

[10] = TOX21_p53_BLA_p4_viability: Viability Assessment in the Tox21 HCT-116 p53 Agonism Beta-lactamase Assay, Phase 4 (AID 2283597);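 also: hits lower the luminescence signal meaning cytotoxicity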
Method in brief: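 HCT-116 p53-bla cells, 4000/well, dosed after 5 h attachment and incubated 16 h at 37 °C, 5% CO2. Viability from CellTiter-Glo ATP luminescence after 30 min at room temperature, taken after the beta-lactamase read; loss of signal indicates cytotoxicity.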

[11] = CCTE_Harrill_HTTr_Viability_MCF7: CCTE's 6-hour Cell Viability Assessment for the High-Throughput Transcriptomics (HTTr) Platform, in MCF-7 cells cultured in DMEM + 10% fetal bovine serum, Harrill Lab (AID 2284010; active = hit-call score of the fitted dose curve at least 0.9, where 1 is the maximum; inactive = score below 0.9)
Method in brief: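 Cells were dosed with chemicals in an eight-point dilution series, imaged 6 hours later for propidium iodide uptake, and the endpoint was analyzed by bidirectional fitting against DMSO as negative control.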

[12] = CCTE_Harrill_HTTr_Apoptosis_MCF7: CCTE's 6-hour Apoptosis Assessment for the High-Throughput Transcriptomics (HTTr) Platform, in MCF-7 cells cultured in DMEM + 10% fetal bovine serum, Harrill Lab (AID 2284011; active = hit-call score of the fitted dose curve at least 0.9, where 1 is the maximum; inactive = score below 0.9)
Method in brief: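 MCF-7 cells in DMEM + 10% FBS exposed 6 h to chemicals over an eight-point dilution series. Caspase-3/7 activation imaged by high-content CellEvent Green staining; fitted bidirectionally versus DMSO.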

[13] = ATG_M_32_TRANS: Attagene TRANS-FACTORIAL HepG2 Assay for M32 Transcription Factor (Internal Marker) (AID 2282984); settings: HepG2 Attagene TRANS M32 internal marker reporter
Method in brief: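 HepG2 cells transiently transfected with GAL4-UAS reporter units, dosed for 24 hours. Reporter mRNA quantified by RT-PCR, 6-FAM labelling, HpaI digestion and capillary electrophoresis; internal-marker signal fitted upward relative to DMSO.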

[14] = target: human Peroxisome Proliferator-activated Receptor delta (PPARd), PPARD (gene 5467) (UniProt Q03181); assay: ATG_PPARd_TRANS: Attagene TRANS-FACTORIAL HepG2 Assay for human Peroxisome Proliferator-activated Receptor delta (PPARd) (AID 2283002)
Method in brief: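 HepG2 cells transiently transfected with GAL4-UAS multiplexed reporter units driven by exogenous chimeric NR-GAL4 proteins; 24 h compound exposure. Reporter mRNA measured by RT-PCR, 6-FAM primer extension, HpaI digestion and capillary electrophoresis; gain of signal fitted relative to DMSO.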

[15] = target: human Thyroid Receptor alpha (THRa1), THRA (gene 7067) (UniProt P10827); assay: ATG_THRa1_TRANS: Attagene TRANS-FACTORIAL HepG2 Assay for human Thyroid Receptor alpha (THRa1) (AID 2283014)
Method in brief: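 HepG2 cells transiently transfected with chimeric NR-Gal4 and GAL4-UAS reporter units, dosed 24 h. Reporter mRNA quantified by RT-PCR, fluorescent labeling, HpaI digestion and capillary electrophoresis; gain-of-signal fit versus DMSO.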

[16] = ACEA_ER_AUC_viability: ACEA Biosciences xCELLigence Real-Time Cell Analysis on Estrogen Receptor Agonism for Viability (AID 2283782);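 also: continuous compound exposure with impedance area under curve over 80 h; hit means loss of impedance signal meaning reduced cell growth or viability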
Method in brief: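 T47D cells preconditioned in phenol red-free RPMI with charcoal-stripped FBS, then dosed with 8-point 1:4 series from 100 uM (up to 0.5% DMSO). Impedance monitored up to ~80 h; area-under-curve loss versus DMSO taken as viability.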

[17] = target: Nuclear receptor subfamily 1 group I member 3 (Homo sapiens) (UniProt Q14994); assay: ATG_CAR_TRANS: Attagene TRANS-FACTORIAL HepG2 Assay for human Constitutive Androstane Receptor (CAR) (AID 2282969); settings: HepG2 Attagene TRANS-FACTORIAL CAR reporter;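 also: activators raise reporter mRNA above DMSO so AC50 marks induction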
Method in brief: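 HepG2 cells transiently transfected with GAL4-UAS reporter units; TRANS format reads activity of exogenous chimeric NR-Gal4 protein. After 24 h dosing, reporter mRNA quantified by RT-PCR, 6-FAM labelling and capillary electrophoresis; gain of signal fitted against DMSO.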

[18] = target: Oxysterols receptor LXR-alpha (Homo sapiens) (UniProt Q13133); assay: ATG_LXRa_TRANS: Attagene TRANS-FACTORIAL HepG2 Assay for human Liver X Receptor alpha (LXRa) (AID 2282980); settings: HepG2 Attagene TRANS reporter, LXRa transactivation
Method in brief: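 HepG2 cells transiently transfected with GAL4-UAS reporter units for chimeric NR-Gal4 proteins, exposed to chemicals for 24 h. Reporter mRNA quantified by RT-PCR and capillary electrophoresis; gain of signal fitted relative to DMSO.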

[19] = target: human RAR-related Orphan Receptor beta (RORb), RORB (gene 6096) (UniProt Q92753); assay: ATG_RORb_TRANS: Attagene TRANS-FACTORIAL HepG2 Assay for human RAR-related Orphan Receptor beta (RORb) (AID 2283010)
Method in brief: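 Readout is reporter-gene mRNA induction, detected as fluorescence after RT-PCR and capillary electrophoresis, fitted for gain of signal against DMSO controls. Transiently transfected HepG2 liver cells carrying GAL4-UAS reporter constructs were treated for 24 hours.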

[20] = ATG_GAL4_TRANS: Attagene TRANS-FACTORIAL HepG2 Assay for GAL4 (Internal Marker) (AID 2282976); settings: HepG2 Attagene TRANS GAL4 internal marker reporter
Method in brief: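 Background-control readout: GAL4-UAS reporter transcript in transiently transfected HepG2 cells after 24 h compound exposure. Measured by RT-PCR, 6-FAM primer extension, HpaI digest and capillary electrophoresis; gain-of-signal fit versus DMSO.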

Measured: AC50

human Thyroid Receptor alpha (THRa1), THRA (gene 7067), sequence (P10827 whole entry, looked up, the tested form may be a part): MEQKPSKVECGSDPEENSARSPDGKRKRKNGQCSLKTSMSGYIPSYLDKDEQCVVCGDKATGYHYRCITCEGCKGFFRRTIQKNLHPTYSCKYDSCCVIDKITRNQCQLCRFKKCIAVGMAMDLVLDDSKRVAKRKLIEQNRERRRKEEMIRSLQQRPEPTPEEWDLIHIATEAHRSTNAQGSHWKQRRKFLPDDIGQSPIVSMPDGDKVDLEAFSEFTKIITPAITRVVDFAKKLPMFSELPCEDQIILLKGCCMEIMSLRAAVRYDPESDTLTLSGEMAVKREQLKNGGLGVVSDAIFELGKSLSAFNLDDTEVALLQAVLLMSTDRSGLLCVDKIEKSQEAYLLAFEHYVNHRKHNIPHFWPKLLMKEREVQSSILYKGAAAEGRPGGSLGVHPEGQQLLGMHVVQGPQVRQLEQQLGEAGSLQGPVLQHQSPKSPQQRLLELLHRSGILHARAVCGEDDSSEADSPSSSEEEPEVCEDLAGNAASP
human RAR-related Orphan Receptor beta (RORb), RORB (gene 6096), sequence (Q92753 whole entry, looked up, the tested form may be a part): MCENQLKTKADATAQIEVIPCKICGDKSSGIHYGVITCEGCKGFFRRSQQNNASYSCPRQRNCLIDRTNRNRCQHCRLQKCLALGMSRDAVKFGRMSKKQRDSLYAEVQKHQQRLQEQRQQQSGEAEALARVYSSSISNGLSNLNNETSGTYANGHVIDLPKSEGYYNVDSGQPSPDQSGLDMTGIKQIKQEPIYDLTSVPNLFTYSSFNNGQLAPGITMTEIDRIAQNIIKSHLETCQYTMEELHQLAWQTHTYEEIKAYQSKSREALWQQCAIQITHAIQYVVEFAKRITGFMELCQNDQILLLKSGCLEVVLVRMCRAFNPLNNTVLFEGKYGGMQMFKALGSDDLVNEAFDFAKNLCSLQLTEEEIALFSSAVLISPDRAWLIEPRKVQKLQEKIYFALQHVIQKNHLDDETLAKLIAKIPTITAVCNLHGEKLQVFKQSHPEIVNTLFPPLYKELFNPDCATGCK
Nuclear receptor subfamily 4 group A member 2 (Homo sapiens), sequence (P43354 whole entry, looked up, the tested form may be a part): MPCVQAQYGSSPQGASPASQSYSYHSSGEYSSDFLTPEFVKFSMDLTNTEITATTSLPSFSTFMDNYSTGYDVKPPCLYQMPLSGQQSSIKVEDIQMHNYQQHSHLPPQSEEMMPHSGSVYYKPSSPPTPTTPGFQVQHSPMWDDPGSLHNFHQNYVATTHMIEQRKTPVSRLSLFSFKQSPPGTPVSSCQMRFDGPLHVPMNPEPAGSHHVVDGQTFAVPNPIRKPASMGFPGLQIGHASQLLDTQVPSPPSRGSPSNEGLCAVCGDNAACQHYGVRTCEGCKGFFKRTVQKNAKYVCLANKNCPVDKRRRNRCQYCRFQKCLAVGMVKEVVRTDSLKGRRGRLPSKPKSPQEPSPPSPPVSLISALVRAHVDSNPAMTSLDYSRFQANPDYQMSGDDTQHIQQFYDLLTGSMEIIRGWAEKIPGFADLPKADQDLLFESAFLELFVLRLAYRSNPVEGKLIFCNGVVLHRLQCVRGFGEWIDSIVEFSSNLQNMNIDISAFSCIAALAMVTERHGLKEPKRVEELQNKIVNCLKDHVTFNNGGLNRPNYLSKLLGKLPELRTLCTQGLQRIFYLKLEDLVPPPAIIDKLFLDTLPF
Bile acid receptor (Homo sapiens), sequence (Q96RI1 whole entry, looked up): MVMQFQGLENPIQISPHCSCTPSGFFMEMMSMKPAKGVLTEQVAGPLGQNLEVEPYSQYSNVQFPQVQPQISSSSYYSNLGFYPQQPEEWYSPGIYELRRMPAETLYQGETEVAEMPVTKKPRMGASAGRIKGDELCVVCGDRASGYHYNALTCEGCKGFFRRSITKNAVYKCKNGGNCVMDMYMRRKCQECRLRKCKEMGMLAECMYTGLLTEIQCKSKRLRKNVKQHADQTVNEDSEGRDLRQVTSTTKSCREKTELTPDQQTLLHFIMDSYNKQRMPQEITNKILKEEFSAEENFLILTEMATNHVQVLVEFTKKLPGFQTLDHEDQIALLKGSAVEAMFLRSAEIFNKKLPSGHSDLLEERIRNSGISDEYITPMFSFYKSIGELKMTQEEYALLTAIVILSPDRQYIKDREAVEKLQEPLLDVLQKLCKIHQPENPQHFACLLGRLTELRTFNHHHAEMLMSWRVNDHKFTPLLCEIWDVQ
Oxysterols receptor LXR-alpha (Homo sapiens), sequence (Q13133 whole entry, looked up, the tested form may be a part): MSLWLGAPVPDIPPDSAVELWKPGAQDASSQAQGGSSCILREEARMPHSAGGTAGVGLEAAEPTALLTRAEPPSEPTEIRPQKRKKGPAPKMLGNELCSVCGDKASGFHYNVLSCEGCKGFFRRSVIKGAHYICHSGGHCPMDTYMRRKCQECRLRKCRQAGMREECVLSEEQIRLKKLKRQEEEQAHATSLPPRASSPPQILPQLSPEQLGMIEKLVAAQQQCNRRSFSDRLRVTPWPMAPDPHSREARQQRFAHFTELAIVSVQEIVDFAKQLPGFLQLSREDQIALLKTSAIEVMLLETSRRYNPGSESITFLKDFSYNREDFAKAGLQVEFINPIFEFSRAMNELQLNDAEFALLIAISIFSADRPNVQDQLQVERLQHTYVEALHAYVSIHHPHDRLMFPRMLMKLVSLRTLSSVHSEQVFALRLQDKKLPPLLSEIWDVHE
Oxysterols receptor LXR-beta (Homo sapiens), sequence (P55055 whole entry, looked up, the tested form may be a part): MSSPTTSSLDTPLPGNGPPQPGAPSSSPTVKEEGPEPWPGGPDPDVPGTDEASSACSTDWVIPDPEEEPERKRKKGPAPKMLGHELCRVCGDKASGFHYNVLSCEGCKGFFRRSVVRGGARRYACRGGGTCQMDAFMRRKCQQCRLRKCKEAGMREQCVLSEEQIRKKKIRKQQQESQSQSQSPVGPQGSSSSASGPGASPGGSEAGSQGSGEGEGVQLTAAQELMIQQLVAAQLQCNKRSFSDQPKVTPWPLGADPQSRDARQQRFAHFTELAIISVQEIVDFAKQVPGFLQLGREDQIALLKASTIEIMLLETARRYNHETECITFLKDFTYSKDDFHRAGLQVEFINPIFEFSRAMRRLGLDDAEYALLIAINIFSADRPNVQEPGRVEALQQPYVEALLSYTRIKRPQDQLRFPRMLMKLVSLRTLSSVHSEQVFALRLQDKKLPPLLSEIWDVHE
human Peroxisome Proliferator-activated Receptor delta (PPARd), PPARD (gene 5467), sequence (Q03181 whole entry, looked up, the tested form may be a part): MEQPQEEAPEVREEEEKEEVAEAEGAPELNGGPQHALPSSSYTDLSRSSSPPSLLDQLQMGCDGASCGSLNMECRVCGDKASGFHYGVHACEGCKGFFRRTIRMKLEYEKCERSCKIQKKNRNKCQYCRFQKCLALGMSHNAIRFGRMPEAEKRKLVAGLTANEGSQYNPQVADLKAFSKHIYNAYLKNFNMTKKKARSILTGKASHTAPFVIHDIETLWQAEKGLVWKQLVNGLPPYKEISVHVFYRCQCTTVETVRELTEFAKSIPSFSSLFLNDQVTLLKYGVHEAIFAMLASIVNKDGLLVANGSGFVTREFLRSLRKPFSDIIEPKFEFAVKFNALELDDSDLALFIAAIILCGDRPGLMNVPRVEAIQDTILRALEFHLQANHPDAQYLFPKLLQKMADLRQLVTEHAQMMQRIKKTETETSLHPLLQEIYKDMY
Retinoic acid receptor alpha (Homo sapiens), sequence (P10276 whole entry, looked up): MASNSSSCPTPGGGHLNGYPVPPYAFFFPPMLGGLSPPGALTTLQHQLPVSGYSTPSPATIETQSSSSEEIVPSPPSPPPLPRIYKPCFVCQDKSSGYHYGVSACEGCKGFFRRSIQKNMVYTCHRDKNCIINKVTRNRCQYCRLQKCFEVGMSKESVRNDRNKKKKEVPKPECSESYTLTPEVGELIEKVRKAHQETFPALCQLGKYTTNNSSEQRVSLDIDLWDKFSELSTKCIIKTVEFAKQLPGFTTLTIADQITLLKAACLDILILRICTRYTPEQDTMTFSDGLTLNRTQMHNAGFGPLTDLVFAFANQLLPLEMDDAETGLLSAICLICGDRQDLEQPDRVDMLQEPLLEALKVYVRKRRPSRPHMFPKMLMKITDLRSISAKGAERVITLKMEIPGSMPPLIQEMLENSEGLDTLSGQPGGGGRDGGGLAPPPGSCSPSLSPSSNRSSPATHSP
human RAR-related Orphan Receptor gamma (RORg), RORC (gene 6097), sequence (P51449 whole entry, looked up, the tested form may be a part): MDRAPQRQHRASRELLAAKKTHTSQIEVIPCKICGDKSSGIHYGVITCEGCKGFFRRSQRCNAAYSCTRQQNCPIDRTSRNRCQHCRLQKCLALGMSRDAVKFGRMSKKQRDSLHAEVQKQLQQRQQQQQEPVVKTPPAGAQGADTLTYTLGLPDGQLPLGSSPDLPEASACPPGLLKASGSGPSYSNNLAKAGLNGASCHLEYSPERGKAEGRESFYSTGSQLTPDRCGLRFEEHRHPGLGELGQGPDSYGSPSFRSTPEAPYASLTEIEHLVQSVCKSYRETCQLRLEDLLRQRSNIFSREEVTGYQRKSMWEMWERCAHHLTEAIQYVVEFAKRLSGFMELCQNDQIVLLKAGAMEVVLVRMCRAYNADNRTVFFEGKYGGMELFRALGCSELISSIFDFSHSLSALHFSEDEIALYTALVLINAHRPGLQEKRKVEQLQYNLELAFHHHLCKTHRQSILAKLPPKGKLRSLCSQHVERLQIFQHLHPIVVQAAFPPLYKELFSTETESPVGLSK
Nuclear receptor subfamily 1 group I member 3 (Homo sapiens), sequence (Q14994 whole entry, looked up, the tested form may be a part): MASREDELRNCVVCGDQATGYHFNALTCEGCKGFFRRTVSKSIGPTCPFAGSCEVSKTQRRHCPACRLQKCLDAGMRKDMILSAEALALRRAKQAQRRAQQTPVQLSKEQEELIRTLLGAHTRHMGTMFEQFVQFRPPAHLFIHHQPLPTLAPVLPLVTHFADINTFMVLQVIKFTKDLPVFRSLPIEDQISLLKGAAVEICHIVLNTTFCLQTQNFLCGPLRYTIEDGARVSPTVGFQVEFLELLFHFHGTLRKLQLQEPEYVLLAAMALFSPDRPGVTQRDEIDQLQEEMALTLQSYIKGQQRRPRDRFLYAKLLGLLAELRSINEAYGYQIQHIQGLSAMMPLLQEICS

c1cc(OCC2CO2)ccc1Cc1ccc(OCC2CO2)cc1 (stereo unspecified)
active: [2] 37.4 µM | [3] 51.5 µM | [9] 87.4 µM
inactive: [1] | [4] | [5] | [6] | [7] | [8] | [9] | [10] | [11] | [12]

CCC1CCC(=O)O1 (stereo unspecified)
inactive: [1] | [13] | [14] | [7] | [15] | [16]

C[C@]12CC[C@H]3[C@@H](CC[C@@]45O[C@@H]4C(O)=C(C#N)C[C@]35C)[C@@H]1CC[C@@H]2O
not listed: [1] | [2] | [4] | [7] | [10] | [16] | [19] | [20]
inactive: all other assays above

CCC(Br)(CC)C(=O)NC(N)=O
inactive: [1] | [2] | [3] | [18] | [7] | [15] | [8] | [16]

[CH3][Sn]([CH3])([Cl])[Cl]
inactive: [1] | [17] | [4] | [18] | [5] | [6] | [14] | [19] | [7]
active: [16] 21.3 µM

C=CC(=O)OC
inactive: [1] | [2] | [3] | [17] | [20] | [5] | [6] | [7] | [15] | [8] | [9]

CN(C)C(=O)C(c1ccccc1)c1ccccc1
not listed: [2] | [5] | [13] | [15] | [16]
inactive: all other assays above

O=C(CCl)c1ccccc1
active: [7] 62 µM | [15] 55.9 µM | [16] 10.9 µM
not listed: [2] | [13] | [17] | [20]
inactive: all other assays above
